# The sample as a whole holds a higher share of the strongest signals than the screen did.
# B1: BabA (Helicobacter pylori), O52269_HELPY (protein)
# chain: AEDDGFYMSAGYQIGEAAQMVKNTKGIQELSDNYENLSNLLTRYSTLNTLIKLSADPSAVNAARENLGASAKNLIGDTKNSPAYQAVLLAINAAVGFWNVVGYVTQCGGNANGQKSTSSTTIFNNEPGYRSTSITCSLNGHMPGYYGPMSIENFKKLNEAYQILQTALKNGLPALKENNGTVNVTYSYTCSGEGNDNCSLQTTGVTNQNNGTKTETQTIDGKSVTTTISSKVVDSQ
# Key:
# Assay in all cases: glycan array binding signal (z-score within array); higher = stronger binding
# Conditions in all cases: glycan notation: IUPAC condensed, linker removed
# GalNAc6S(b1-4)GlcNAc = biological target: GalNAc6S(b1-4)GlcNAc
# Method in brief: (§1)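 Glycan array binding is given as a within-array Z-score, which can be read as non-binding when negative. The arrays, 3228 of them, came from the Consortium for Functional Glycomics database and were retained only where the protein sequence was available. Z-scores were averaged across arrays of the same protein sequence at different concentrations or buffers and across linkers.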
# [1] = biological target: Glc(a1-4)Glc(a1-4)Glc(a1-4)Glc
# Method in brief: as §1
# [2] = biological target: Glc(a1-6)Glc(a1-6)Glc(a1-6)Glc
# Method in brief: as §1
# GlcA(b1-6)Gal = biological target: GlcA(b1-6)Gal
# Method in brief: as §1
# [3] = biological target: GlcNAc(b1-2)[GlcNAc(b1-4)]Man(a1-3)[GlcNAc(b1-4)][GlcNAc(b1-2)[GlcNAc(b1-6)]Man(a1-6)]Man(b1-4)GlcNAc(b1-4)[Fuc(a1-6)]GlcNAc
# Method in brief: as §1
# [4] = biological target: GlcNAc(b1-3)Gal(b1-4)GlcNAc(b1-2)Man(a1-3)[GlcNAc(b1-3)Gal(b1-4)GlcNAc(b1-2)Man(a1-6)]Man(b1-4)GlcNAc(b1-4)GlcNAc
# Method in brief: as §1
# [5] = biological target: GlcNAc(b1-3)Gal(b1-4)GlcNAc(b1-3)Gal(b1-4)GlcNAc(b1-2)Man(a1-3)[GlcNAc(b1-3)Gal(b1-4)GlcNAc(b1-3)Gal(b1-4)GlcNAc(b1-2)Man(a1-6)]Man(b1-4)GlcNAc(b1-4)GlcNAc
# Method in brief: as §1
# [6] = biological target: GlcNAc(b1-3)Gal(b1-4)GlcNAc(b1-3)Gal(b1-4)GlcNAc(b1-2)[GlcNAc(b1-3)Gal(b1-4)GlcNAc(b1-3)Gal(b1-4)GlcNAc(b1-6)]Man(a1-6)[GlcNAc(b1-3)Gal(b1-4)GlcNAc(b1-3)Gal(b1-4)GlcNAc(b1-2)Man(a1-3)]Man(b1-4)GlcNAc(b1-4)[Fuc(a1-6)]GlcNAc
# Method in brief: as §1
# [7] = biological target: GlcNAc(b1-3)Gal(b1-4)GlcNAc(b1-3)Gal(b1-4)GlcNAc(b1-3)Gal(b1-4)GlcNAc(b1-2)Man(a1-3)[GlcNAc(b1-3)Gal(b1-4)GlcNAc(b1-3)Gal(b1-4)GlcNAc(b1-3)Gal(b1-4)GlcNAc(b1-2)Man(a1-6)]Man(b1-4)GlcNAc(b1-4)[Fuc(a1-6)]GlcNAc
# Method in brief: as §1
# [8] = biological target: GlcNAc(b1-3)Gal(b1-4)GlcNAc(b1-3)Gal(b1-4)GlcNAc(b1-3)Gal(b1-4)GlcNAc(b1-2)[GlcNAc(b1-3)Gal(b1-4)GlcNAc(b1-3)Gal(b1-4)GlcNAc(b1-3)Gal(b1-4)GlcNAc(b1-6)]Man(a1-6)[GlcNAc(b1-3)Gal(b1-4)GlcNAc(b1-3)Gal(b1-4)GlcNAc(b1-3)Gal(b1-4)GlcNAc(b1-2)Man(a1-3)]Man(b1-4)GlcNAc(b1-4)[Fuc(a1-6)]GlcNAc
# Method in brief: as §1
# [9] = biological target: Man(a1-2)Man(a1-6)[Man(a1-3)]Man(a1-6)[Man(a1-2)Man(a1-2)Man(a1-3)]Man
# Method in brief: as §1
# [10] = biological target: Neu5Ac(a2-3)Gal(b1-3)[Fuc(a1-4)]GlcNAc(b1-3)Gal(b1-4)[Fuc(a1-3)]GlcNAc
# Method in brief: as §1
# [11] = biological target: Neu5Ac(a2-3)Gal(b1-3)[Neu5Ac(a2-6)]GalNAc
# Method in brief: as §1
# [12] = biological target: Neu5Ac(a2-3)Gal(b1-4)GlcNAc(b1-2)Man(a1-3)[GlcNAc(b1-2)Man(b1-4)GlcNAc(b1-2)Man(a1-6)]Man(b1-4)GlcNAc(b1-4)GlcNAc
# Method in brief: as §1
# [13] = biological target: Neu5Ac(a2-3)Gal(b1-4)GlcNAc(b1-3)Gal(b1-4)GlcNAc
# Method in brief: as §1
# [14] = biological target: Neu5Ac(a2-3)Gal(b1-4)GlcNAc(b1-3)Gal(b1-4)GlcNAc(b1-3)Gal(b1-4)GlcNAc(b1-2)Man(a1-3)[Neu5Ac(a2-3)Gal(b1-4)GlcNAc(b1-3)Gal(b1-4)GlcNAc(b1-3)Gal(b1-4)GlcNAc(b1-2)Man(a1-6)]GalNAc
# Method in brief: as §1
# [15] = biological target: Neu5Ac(a2-3)Gal(b1-4)GlcNAc(b1-6)[Gal(b1-3)]GalNAc
# Method in brief: as §1
# [16] = biological target: Neu5Ac(a2-3)Gal(b1-4)[Fuc(a1-3)]GlcNAc(b1-3)GalNAc
# Method in brief: as §1
# [17] = biological target: Neu5Ac(a2-3)[GalNAc(b1-4)]Gal(b1-4)GlcNAc
# Method in brief: as §1
# [18] = biological target: Neu5Ac(a2-6)Gal(b1-4)GlcNAc(b1-2)Man(a1-3)[GlcNAc(b1-2)Man(b1-4)GlcNAc(b1-2)Man(a1-6)]Man(b1-4)GlcNAc(b1-4)GlcNAc
# Method in brief: as §1
# [19] = biological target: Neu5Ac(a2-6)Gal(b1-4)GlcNAc(b1-2)Man(a1-3)[Neu5Ac(a2-6)Gal(b1-4)GlcNAc(b1-2)Man(a1-6)]Man(b1-4)GlcNAc(b1-4)GlcNAc
# Method in brief: as §1
# [20] = biological target: Neu5Ac(a2-6)Gal(b1-4)GlcNAc(b1-2)Man(a1-3)[Neu5Ac(a2-6)Gal(b1-4)GlcNAc(b1-2)Man(a1-6)]Man(b1-4)GlcNAc(b1-4)[Fuc(a1-6)]GlcNAc
# Method in brief: as §1
# [21] = biological target: Neu5Ac(a2-6)Gal(b1-4)GlcNAc(b1-3)Gal(b1-4)GlcNAc(b1-3)Gal(b1-4)GlcNAc(b1-2)Man(a1-3)[Neu5Ac(a2-6)Gal(b1-4)GlcNAc(b1-3)Gal(b1-4)GlcNAc(b1-3)Gal(b1-4)GlcNAc(b1-2)Man(a1-6)]GalNAc
# Method in brief: as §1
# [22] = biological target: Neu5Ac(a2-6)GalNAc(b1-4)GlcNAc6S
# Method in brief: as §1
# [23] = biological target: Neu5Ac(a2-8)Neu5Ac(a2-8)Neu5Ac(a2-3)[Gal(b1-3)GalNAc(b1-4)]Gal(b1-4)Glc
# Method in brief: as §1
# [24] = biological target: Neu5Ac9Ac(a2-6)Gal(b1-4)GlcNAc
# Method in brief: as §1
binder,measurement,setting,value
B1,glycan array binding signal (z-score),GalNAc6S(b1-4)GlcNAc,-0.764
same,glycan array binding signal (z-score),[1],0.344
same,glycan array binding signal (z-score),[2],0.59
same,glycan array binding signal (z-score),GlcA(b1-6)Gal,-0.267
same,glycan array binding signal (z-score),[3],-0.373
same,glycan array binding signal (z-score),[4],0.363
same,glycan array binding signal (z-score),[5],4.69
same,glycan array binding signal (z-score),[6],3.66
same,glycan array binding signal (z-score),[7],2.94
same,glycan array binding signal (z-score),[8],2.92
same,glycan array binding signal (z-score),[9],-0.83
same,glycan array binding signal (z-score),[10],0.749
same,glycan array binding signal (z-score),[11],0.266
same,glycan array binding signal (z-score),[12],-1.52
same,glycan array binding signal (z-score),[13],-0.291
same,glycan array binding signal (z-score),[14],9.34
same,glycan array binding signal (z-score),[15],1.93
same,glycan array binding signal (z-score),[16],0.626
same,glycan array binding signal (z-score),[17],-0.627
same,glycan array binding signal (z-score),[18],-0.829
same,glycan array binding signal (z-score),[19],-0.571
same,glycan array binding signal (z-score),[20],1.19
same,glycan array binding signal (z-score),[21],5.39
same,glycan array binding signal (z-score),[22],-0.637
same,glycan array binding signal (z-score),[23],0.344
same,glycan array binding signal (z-score),[24],-0.224

# — the supplement of paper PMC8728848
